# Measurements as given in PMC4336329 (PLoS ONE, 2015).
# The whole screen tested about 310,000 compounds, of which about 14,000 (4.5%) showed an effect of 50% or more. The effect is printed as a negative number. Only a selection was taken, and strong results are over-represented in it overall.
# Target: human ether-à-go-go-related gene (hERG) potassium channel (human, UniProt Q12809)
# Assay: primary screen, population patch clamp on CHO cells stably expressing hERG; higher = less effect of the substance
# 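Further: peak tail current of the secondary pulse compared with the same well before compound.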
# Sequence of human ether-à-go-go-related gene (hERG) potassium channel (Q12809 whole entry, looked up): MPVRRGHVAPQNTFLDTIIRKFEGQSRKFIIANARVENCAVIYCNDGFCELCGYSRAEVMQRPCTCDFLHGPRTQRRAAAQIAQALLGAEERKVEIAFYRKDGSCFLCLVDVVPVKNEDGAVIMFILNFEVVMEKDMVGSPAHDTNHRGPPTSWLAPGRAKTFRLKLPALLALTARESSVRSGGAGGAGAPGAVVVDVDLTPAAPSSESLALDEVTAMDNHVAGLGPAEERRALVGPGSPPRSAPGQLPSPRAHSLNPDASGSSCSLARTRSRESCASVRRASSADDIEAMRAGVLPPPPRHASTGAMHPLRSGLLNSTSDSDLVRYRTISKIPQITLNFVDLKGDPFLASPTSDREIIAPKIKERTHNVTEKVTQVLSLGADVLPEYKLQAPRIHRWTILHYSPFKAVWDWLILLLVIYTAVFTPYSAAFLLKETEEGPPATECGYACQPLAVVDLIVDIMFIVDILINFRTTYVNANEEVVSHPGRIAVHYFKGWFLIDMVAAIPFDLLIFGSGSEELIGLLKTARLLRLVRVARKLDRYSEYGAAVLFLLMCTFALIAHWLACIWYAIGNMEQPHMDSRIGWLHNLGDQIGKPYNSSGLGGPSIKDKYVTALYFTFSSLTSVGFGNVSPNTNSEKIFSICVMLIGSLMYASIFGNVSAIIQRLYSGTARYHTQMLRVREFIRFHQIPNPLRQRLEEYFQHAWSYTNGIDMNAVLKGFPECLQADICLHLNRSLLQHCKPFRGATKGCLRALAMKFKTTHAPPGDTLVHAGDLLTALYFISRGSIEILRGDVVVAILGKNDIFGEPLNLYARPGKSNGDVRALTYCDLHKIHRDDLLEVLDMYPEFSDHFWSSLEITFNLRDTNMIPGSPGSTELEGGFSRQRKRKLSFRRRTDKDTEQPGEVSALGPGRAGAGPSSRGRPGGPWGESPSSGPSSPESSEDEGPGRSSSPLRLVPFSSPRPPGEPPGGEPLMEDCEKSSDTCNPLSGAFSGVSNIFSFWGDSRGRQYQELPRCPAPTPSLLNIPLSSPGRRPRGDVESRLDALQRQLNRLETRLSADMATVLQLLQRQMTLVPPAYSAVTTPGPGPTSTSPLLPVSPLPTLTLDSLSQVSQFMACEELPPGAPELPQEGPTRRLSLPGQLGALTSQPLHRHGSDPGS
row,SMILES,"hERG current change (%, negative = inhibition) at 10uM [%]"
1,O=C(NC1CCCC1)C1CCN(C(=O)c2cccc(Cl)c2)CC1,-6.41
2,O=[N+]([O-])c1ccc(N2CCN(c3ccc(O)cc3)CC2)c(Cl)c1,-3.4
3,O=C(Nc1ccccc1Cl)c1cnccn1,2.9
4,Cc1cc(=O)n(C)c(=O)n1CCCCOc1ccc([N+](=O)[O-])cc1,-68.9
5,COC(=O)Cn1c(=NC(=O)c2nc3ccccc3s2)sc2cc(S(C)(=O)=O)ccc21,-65.2
6,NNC(=O)c1ccc2[nH]c3c(c2c1)CCCC3,5.31
7,Cc1ccc(Cl)cc1N1CCN(S(C)(=O)=O)CC1,-5.31
8,Cc1ccc2nc(Cl)c(CN(Cc3cccs3)C(=O)C3CC3)cc2c1,8.82
9,COc1ccc(NS(=O)(=O)c2cccc(C(=O)N(C)Cc3ccc(SC)cc3)c2)cc1,-9.93
10,Cn1c(CCN2CCCC2)nc2cc(NS(=O)(=O)c3ccccc3)ccc21,-40.9
11,Cc1cccc(C)c1NC(=O)C(NC=O)c1ccc(Cl)cc1 (stereo not drawn),0.758
12,O=C(CN1CCN(C/C=C/c2ccccc2)CC1)Nc1ccccc1C(=O)NC1CC1,-80.5
13,CCOc1ccc(N=Cc2c(O)n(-c3ccc(C)c(C)c3)c(=O)[nH]c2=O)cc1,-1.8
14,COc1cccc(OCC(=O)N2CCC3(CC2)CC(=O)c2ccccc2O3)c1,-55.8
15,Cc1ccc(S(=O)(=O)N2CCOCC2)cc1C(=O)NCCCn1ccnc1,15.6
16,Cc1cc(C)c(NC(=S)N(CCN2CCCCC2)Cc2ccco2)c(C)c1,-37.9
17,O=C(Nc1cccc(S(=O)(=O)N2CCOCC2)c1)c1ccc2ccccc2n1,-1.59
18,COc1ccccc1NC(=O)COC(=O)c1ccccc1OCC(=O)Nc1ccc(SC(F)F)cc1,1.67
19,CCCCCc1nnc(NC(=O)C2CCCO2)s1 (stereo not drawn),-1.64
20,CCCCn1c(N)c(N(CCOC)C(=O)CSCc2ccc(C)cc2)c(=O)[nH]c1=O,13.4
21,CN(C(=O)CSc1nnc(-c2ccco2)n1Cc1ccccc1)C1CCS(=O)(=O)C1 (stereo not drawn),-6.24

row,SMILES,"hERG current change (%, negative = inhibition) at 10uM [%]"
1,O=C(Cc1ccccc1)N/N=C/c1cc2c(cc1Cl)OCO2,1.85
2,CCN(CC)S(=O)(=O)c1ccc(NC(=O)c2cc(-c3ccccc3)nc3ccccc23)cc1,1.64
3,CC1CC(C)CN(CCCNC(=O)C2CCCN(c3ncnc4c3nc3n4CCCCC3)C2)C1 (stereo not drawn),-14.1
4,Cn1c(CN2CCN(c3ccccc3NS(C)(=O)=O)CC2)nc2ccccc21,-61.5
5,CCCCC(=O)NC(=S)Nc1c(C)cc(Br)cc1C,2.71
6,O=C(c1cc2nc(-c3ccccc3)cc(C(F)(F)F)n2n1)N1CCN2CCCC2C1 (stereo not drawn),-30.3
7,O=C(N/N=C/c1ccc(COc2ccc(Br)cc2)o1)c1ccco1,2.73
8,COc1ccc(/C=C/C2=CCN(Cc3ccc(OC)cc3)CC2)cc1.Cl,-72.3
9,CC(C)C(NC(=O)c1ccccc1Br)c1ccccc1 (stereo not drawn),11.2
10,Cc1ccc(C)c(Cn2nnc3c(=O)[nH]c(C4CCCN(C(=O)c5ccco5)C4)nc32)c1 (stereo not drawn),-38.3
11,O=C(NNS(=O)(=O)c1ccc([N+](=O)[O-])cc1)c1ccc([N+](=O)[O-])cc1,28.6
12,Cc1c(CCOC(=O)CC23CC4CC(CC(C)(C4)C2)C3)sc[n+]1CC(=O)c1ccccc1.[Br-],-56.8
13,O=C(Nc1ccccc1NC(=O)NC1CCCCC1)NC1CCCCC1,0.961
14,COc1ccc(C(CC(=O)N2CCCCC2)c2c(OC)cc(OC)c3c(-c4ccccc4)cc(=O)oc23)cc1 (stereo not drawn),0.849
15,CN(C)C(=O)c1cc(C(=O)c2ccc(F)cc2Cl)c[nH]1,11.4
16,COc1ccc(/C=C/CN2CCN(CC(C)C)C(CCO)C2)cc1 (stereo not drawn),-52.2
17,S=C(Nc1ccccc1)Nc1nccs1,24.4
18,CN(CCNC(=O)C1CC(=O)N(c2ccc(F)c(Cl)c2)C1)Cc1ccccc1 (stereo not drawn),-52.5
19,CCN1CCN(CCc2nc3cc(NC(=O)COc4ccc(Cl)cc4)ccc3n2C)CC1,-67.6
20,O=C(CSc1nnc(CNC(=O)c2cccs2)o1)Nc1ccc(Cl)cc1,-4.26
21,Cc1noc(C)c1S(=O)(=O)N1CCC(C(=O)N2CCN(c3ccc(F)cc3)CC2)CC1,-41.4

row,SMILES,"hERG current change (%, negative = inhibition) at 10uM [%]"
1,Cc1cccc(NC(=O)c2ccc(C(=O)Nc3cccc(C)c3)nc2)c1,23.2
2,CCC(=O)Nc1ccc(C(=O)Nc2cccnc2)cc1,-0.52
3,O=C(NCCNC(=O)c1ccc(-c2ccc(Cl)c(Cl)c2)o1)c1cnccn1,-71.6
4,CC(C)Cc1ccc(CN2CCCC(NC(=O)c3cccc(-n4cnnc4)c3)C2)cc1 (stereo not drawn),-81
5,CCOc1ccc(NC(=S)NC(=O)Cc2ccccc2)cc1,25.5
6,Cc1ccccc1OCCC(=O)OCC(=O)c1c(N)n(CC(C)C)c(=O)n(C)c1=O,-75.2
7,Cc1cc(NC(=O)c2noc3c2CCc2ccccc2-3)no1,11
8,COc1ccc(CC(=O)NCc2nnc(SCc3ccc([N+](=O)[O-])cc3)n2C)cc1,-63.6
9,CCc1nc(NCc2ccccc2)c(C#N)c2c1CCCC2,23.3
10,CCN(CC)CCNc1ncnc2c1sc1nc(N3CCOCC3)c3c(c12)CCCC3,-32.8
11,N#CC1(NC(=O)COC(=O)c2cc([N+](=O)[O-])ccc2N2CCCC2)CCCCC1,-29.8
12,S=C(Nc1ccccc1)N1CCOCC1,11.5
13,COc1ccc(/C=C(\C#N)C(=O)Nc2cc(S(=O)(=O)N3CCCCC3)ccc2N2CCCCC2)cc1,6.92
14,O=C(Nc1ccccc1OC(F)F)c1cccc(S(=O)(=O)N2CCCC2)c1,-23.6
15,Cc1ccc(C)c(Nc2cc(C)nc(-c3ccccc3O)n2)c1,15
16,CC(C)(C)C(=O)Nc1ccc(S(=O)(=O)c2ccc(NC(=O)C(C)(C)C)cc2)cc1,18.6
17,COc1cccc(CCNC(=O)CC2C(=O)NCCN2CC(C)(C)C)c1 (stereo not drawn),15.8
18,COc1cccc2sc(=NC(=O)CS(=O)(=O)c3ccc(F)cc3)n(C)c12,-0.213
19,CCc1nc(SCC(=O)Nc2cc(OC)ccc2OC)c2c(C)c(C)sc2n1,3.63
20,C/C(=N\N1CCN(Cc2ccc(Cl)cc2)CC1)c1ccc([N+](=O)[O-])cc1,-72.6
21,COc1ccc(-n2nc(C(=O)c3cccs3)cc(-c3nc4ccccc4[nH]3)c2=N)cc1,-4.53

row,SMILES,"hERG current change (%, negative = inhibition) at 10uM [%]"
1,CC(=O)N1CN2CN(C(C)=O)CC(C(=O)c3ccccc3)(C2)C1,11
2,O=C(NC(=S)Nc1ccccc1)c1cc([N+](=O)[O-])ccc1N1CCOCC1,6.13
3,CC1CCC(C)(NS(=O)(=O)OCC(Cl)(Cl)Cl)CC1 (stereo not drawn),-21.7
4,Cc1ccccc1C(=O)NC(=S)Nc1ccc(S(=O)(=O)N2CCN(C)CC2)cc1,7.75
5,S=C(Nc1ccc2cn[nH]c2c1)Nc1ccccc1Cl,-4.68
6,COc1cccc(CNC(=O)CCC(=O)n2ncc3cc(C)ccc32)c1OC,3.67
7,CC1CCC2(CC1)NC(=O)N(CC(=O)Nc1cccc(C#N)c1)C2=O (stereo not drawn),9.8
8,c1ccc(Cn2c(NCc3ccccn3)nc3ccccc32)cc1,-39
9,c1cc2c(cc1-c1[nH]ncc1CN1C[C@H]3CC[C@H]1C3)OCO2,-3.58
10,CC(=O)Nc1ccc(C(=O)NN2C(=O)c3ccccc3C2=O)cc1,7.29
11,O=C(CCc1c[nH]c2ccccc12)OCc1ccc(Br)cc1,10.2
12,Cc1ccc(NC(=O)CN(C)C(=O)c2nn(C)c(=O)c3ccccc23)cc1,-35.7
13,CN(C)C(=C(C#N)C#N)N1CCN(c2ccc(Cl)cc2)CC1,-48.3
14,COc1ccc(C(CC(=O)O)c2ccc3c(c2)OCO3)cc1 (stereo not drawn),14.7
15,S=c1[nH]nc(CSCc2ccccc2Cl)n1-c1ccccc1,0.868
16,CCOc1ccccc1C1CC(c2ccccc2)Nc2nc(N)nn21.Cl (stereo not drawn),-11.9
17,CCN(CC)S(=O)(=O)c1ccc(O)c(C(=O)OCC(=O)N(C)Cc2ccccc2)c1,-55.4
18,Cc1csc(NC(=O)CN2CCCCCC2)n1.O=C(O)C(=O)O,14.3
19,O=C(NC1CCCN(CCc2ccccc2)C1)C1CCCC1 (stereo not drawn),-36.7
20,O=C(COc1ccc(F)cc1)N(Cc1ccc(Cl)cc1)C1CCS(=O)(=O)C1 (stereo not drawn),-38.7
21,COc1ccc(-c2cc(C(=O)N/N=C(\C)c3cccnc3)c3ccccc3n2)c(OC)c1,1.6
